Hits are enriched below; roughly 6.6% of the tested compounds scored in any of these assays.
GRIN3A LBD mod – NR3A (human) ligand-binding domain modulation; NR3A LBD differential scanning fluorimetry, Tm shift; 0% = protein alone, 100% = glycine-bound protein; Tm shift relative to glycine control, % at 25 µM; 340,000 tested, 2.5% active; AID 1259313;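 active means melting temperature shift of at least 10% of the positive control shift, at one fixed dose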
Gli-Sufu antag – antagonists of Gli-Sufu signaling. inhibition, % at 5 µM. 340,000 tested, 0.74% active. Sufu-KO-LIGHT fibroblasts, Gli luciferase reporter luminescence. AID 588413;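 active means inhibition above about 55%, limit read from the data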
CSC inhib – cancer stem cell inhibition. inhibition, % at 7.5 µM. 300,000 tested, 1.1% active. cancer stem cell-like cells viability, luminescence; in the data active means inhibition above about 75%; tested in HMLE shEcad cells
MPTP inh – inhibitors of mitochondrial permeability transition pore | isolated mouse mitochondria, Ca2+ swelling absorbance, 30 min | 360,000 tested, 1.4% active | inhibition, % at 10 µM;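 active means inhibition of 50% or more, scaled per plate between neutral and stimulator controls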
Mdm2 MdmX PPI – inhibitors of human Mdm2/MdmX interaction; inhibition, % at 8 µM; O15151+Q00987; 330,000 tested, 3% active; SaOS-2 split-luciferase Mdm2/MdmX complementation, luminescence; AID 485346;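 active means inhibition of at least 50% at 8 µM in the primary screen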
Target sequence (O15151 whole entry, looked up): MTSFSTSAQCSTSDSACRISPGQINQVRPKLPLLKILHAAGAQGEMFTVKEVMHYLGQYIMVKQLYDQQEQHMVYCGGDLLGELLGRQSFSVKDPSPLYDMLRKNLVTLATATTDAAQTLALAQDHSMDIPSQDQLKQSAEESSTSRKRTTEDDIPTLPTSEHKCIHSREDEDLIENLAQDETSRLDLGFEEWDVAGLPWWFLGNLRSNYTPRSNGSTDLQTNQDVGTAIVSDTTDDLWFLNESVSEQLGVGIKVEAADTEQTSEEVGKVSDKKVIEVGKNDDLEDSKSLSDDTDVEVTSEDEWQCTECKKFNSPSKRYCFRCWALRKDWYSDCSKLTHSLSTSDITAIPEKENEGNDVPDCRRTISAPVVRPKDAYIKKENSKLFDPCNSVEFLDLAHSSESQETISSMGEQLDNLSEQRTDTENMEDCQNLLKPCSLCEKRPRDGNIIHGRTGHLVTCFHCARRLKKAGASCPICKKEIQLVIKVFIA
Target sequence (Q00987 whole entry, looked up): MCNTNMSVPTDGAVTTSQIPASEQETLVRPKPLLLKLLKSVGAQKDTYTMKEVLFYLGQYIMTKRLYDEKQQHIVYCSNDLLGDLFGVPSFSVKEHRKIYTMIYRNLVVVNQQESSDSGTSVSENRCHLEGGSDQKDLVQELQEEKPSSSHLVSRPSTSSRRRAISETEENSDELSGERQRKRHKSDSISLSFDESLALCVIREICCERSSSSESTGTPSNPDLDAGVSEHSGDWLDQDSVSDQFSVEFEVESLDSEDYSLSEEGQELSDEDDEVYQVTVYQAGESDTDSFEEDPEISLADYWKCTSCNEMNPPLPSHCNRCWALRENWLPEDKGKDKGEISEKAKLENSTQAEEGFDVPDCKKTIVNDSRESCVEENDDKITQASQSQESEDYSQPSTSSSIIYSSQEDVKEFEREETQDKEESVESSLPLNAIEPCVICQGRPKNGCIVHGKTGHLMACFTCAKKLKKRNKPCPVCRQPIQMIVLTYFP
Beta apoptosis – beta cell apoptosis inhibition. INS-1E cytokine-induced death, ATP luminescence, 48 h; percent of positive-control rescue, neutral wells zero. AID 435005. protection from apoptosis, % (test concentration not listed). 300,000 tested, 0.8% active;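 active means Every replicate reaches about 75%, or at least half do and their mean reaches it too, limit read from the data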;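 further: higher means more ATP so stronger rescue from cytokine killing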
Hits are given with their value; n = inactive; x = no result shown.

SMILES	GRIN3A LBD mod	Gli-Sufu antag	CSC inhib	MPTP inh	Mdm2 MdmX PPI	Beta apoptosis
CC(=O)Nc1nnc(SCC(=O)c2ccc3c(c2)Cc2ccccc2-3)s1	15	n	n	n	n	n
COc1ccc(C(=O)NCC(c2ccco2)N2CCc3ccccc32)c(OC)c1 (stereo unspecified)	n	n	n	n	n	n
O=C(NCc1ccc2c(c1)OCO2)C(=O)NCC1OCCCN1S(=O)(=O)c1cc(F)ccc1F (stereo unspecified)	13	n	n	n	n	n
N#C/C(=C\c1ccco1)C(=O)Nn1cnnc1	n	n	n	n	n	n
CCc1[nH]c(=O)c(C#N)c2c1CSC(C)(C)C2	12.7	n	n	n	n	n
Oc1ccccc1C=NN=Cc1ccccc1Cl	12.6	n	x	n	x	x
O=C1NC(=O)/C(=C/c2ccc(O)cc2)S1	n	n	n	n	n	n
CC(NC(=O)c1ccccc1Br)c1nnc(SCC(=O)NC2=NCCS2)n1C (stereo unspecified)	n	n	n	n	n	n
COC(=O)c1ccc(CO/N=C(\NC(C)=O)c2nonc2NC(C)=O)cc1	n	n	n	n	n	n
O=C1C2(CCCC13COC(c1ccc(O)cc1)OC3)COC(c1ccc(O)cc1)OC2 (stereo unspecified)	26	n	n	x	n	n
CSc1nnc(C(C)c2ncc(C(F)(F)F)cc2Cl)n1C (stereo unspecified)	n	n	n	n	n	n
Cc1nn(CC(=O)NC2CCS(=O)(=O)C2)c(C)c1[N+](=O)[O-] (stereo unspecified)	n	n	n	n	n	n
Cc1ccc2cc(C(c3nnnn3C(C)(C)C)N3CCCCCC3)c(=O)[nH]c2c1 (stereo unspecified)	11	n	n	n	n	n
CCN1C(=O)CC(C(C)C)N(C2CCCC2)c2nc(Nc3ccc(C(=O)NC4CCN(C)CC4)cc3OC)ncc21 (stereo unspecified)	n	n	x	n	x	x
CCSc1nc2cc(OC)c(OC)cc2c(=O)n1CCc1ccccc1	n	n	n	n	n	n
CC1CCC(C(C)C)C(OCC(O)CN2CCCC(C)C2)C1 (stereo unspecified)	n	n	n	n	n	n
COc1cccc(C(=O)N/N=C2\SCC(=O)N2Cc2ccc3c(c2)OCO3)c1	n	n	n	n	n	n
O=C(Nc1cccc([N+](=O)[O-])c1)C1CC(=O)N(C2CCCCC2)C1 (stereo unspecified)	14	n	x	n	n	n
CN(C)CCOc1ccc(C(C)(C)c2ccccc2)cc1	n	n	146.2	n	n	n
CCCCCOC(=O)C1C(c2ccccc2)C(C(=O)O)C1c1ccccc1 (stereo unspecified)	10.2	n	n	n	n	n
Cc1ccc(-c2ccc(SCC(=O)c3ccccc3)nn2)cc1	n	n	n	n	n	n
CC(C)c1ccc(N2C(=O)C3C4C=CC(CC4)C3C2=O)cc1 (stereo unspecified)	n	n	n	n	n	n
COc1cc(NS(=O)(=O)c2ccc(NC(=S)NC(=O)c3sc4ccccc4c3Cl)cc2)nc(OC)n1	n	n	n	n	x	n
CC(=O)Nc1ccc(N=Cc2c(O)ccc3ccccc23)cc1	39	n	n	n	n	n
Cc1ccc(N2C(=O)CS/C2=C(\C(Cl)=C(Cl)Cl)[N+](=O)[O-])cc1	11	n	n	n	n	n
SMILES	GRIN3A LBD mod	Gli-Sufu antag	CSC inhib	MPTP inh	Mdm2 MdmX PPI	Beta apoptosis
COc1cc(/C=N/Nc2ccc(C(=O)O)cc2)ccc1O	26.6	n	n	n	n	n
CCCC(c1nnnn1Cc1ccco1)N1CCN(c2ccccc2)CC1 (stereo unspecified)	n	n	n	n	n	n
CC(C)C(=O)Nc1ccc(C(=O)NN2C(=O)c3ccccc3C2=O)cc1	13	n	n	n	n	n
NS(=O)(=O)c1ccc(NC(=O)Nc2ccc(C(F)(F)F)cc2)cc1	20	n	n	n	n	n
COc1cc(NS(=O)(=O)c2ccc(NC(=S)NC(=O)c3sc4cc(F)ccc4c3Cl)cc2)nc(OC)n1	17	n	n	n	n	n
C=CCn1c(=NC(=O)c2cc(Cl)sc2Cl)sc2cc(S(N)(=O)=O)ccc21	n	n	n	n	n	n
O=C(NCCc1c[nH]c2ccccc12)OC1CC2CC1[C@H]1CCCCN1C2=O (stereo partly specified)	x	x	x	n	x	x
COc1ccc(CNc2oc(COc3ccccc3)nc2C#N)cc1	n	n	n	n	n	n
CN1c2ccccc2C(O)=C(C(=S)Nc2ccc(Cl)cc2)S1(=O)=O	27.8	n	n	n	n	n
CC(NS(=O)(=O)c1cccc(S(=O)(=O)c2ccccc2)c1)C(=O)O (stereo unspecified)	n	n	n	n	n	n
N#Cc1ccc(OCC(=O)Nc2ccncc2)cc1	n	x	n	n	n	n
Cc1c(C(=O)NCc2ccc3c(c2)OCCO3)sc(=O)n1Cc1cccc(C(F)(F)F)c1	x	x	x	n	x	x
N#C/C(=C/c1ccc(N2CCCCC2)o1)C(=O)Nc1ccc2ccccc2c1	n	n	x	n	x	x
COc1ccc(-c2noc(N3CCC(C(=O)Nc4cccc(OC)c4)CC3)n2)cc1	n	n	n	n	n	n
O=C(CSc1ccccn1)Nc1ccc2c(c1)oc1ccccc12	26.0	n	n	n	n	n
CCC1CCCCN1C(=O)CSc1nc2c([nH]c3ccccc32)c(=O)n1C (stereo unspecified)	17	n	n	n	n	n
COc1cc2c(cc1NC(=O)C(C)OC(=O)c1ccc(S(=O)(=O)Nc3ccccc3Cl)cc1)oc1ccccc12 (stereo unspecified)	10.2	n	n	n	n	n
COc1ccc(/C=N/Nc2ccc([N+](=O)[O-])cc2)cc1O	27.0	n	n	n	n	n
Cc1c(C(=O)Nc2ccc(F)cc2)oc2ccc(S(=O)(=O)N3CCC4(CC3)OCCO4)cc12	n	n	n	n	n	n
Cc1ccc(C)c(S(=O)(=O)Nc2ccccc2C(=O)Nc2ccc(S(=O)(=O)Nc3ncccn3)cc2)c1	n	n	n	n	n	n
Cc1ccc(NC2Sc3ccccc3NC2=O)cc1 (stereo unspecified)	12.8	n	n	n	n	n
COc1ccc2nc(Nc3ccccc3)sc2c1	30	n	x	n	n	x
Cc1nc(NC(=O)/C=C/c2ccccc2)sc1C(=O)Nc1ccccc1	21	n	n	n	n	n
CC(C)(C)c1ccc(C(=O)N2CCC2(C)C(=O)NCc2cccc3ccccc23)cc1 (stereo unspecified)	x	x	x	n	x	x
COc1ccc(C(=O)NCC2CCCO2)cc1 (stereo unspecified)	12	n	n	n	n	n
CCOC(=O)c1ccc(Nc2nc(C)cc(C)n2)cc1	n	n	n	n	x	n
O=C(Nc1cccnc1)c1ccc(N2CCOCC2)c([N+](=O)[O-])c1	n	n	n	n	n	n
CCOC(=O)C1(Cc2ccccc2)CCN(Cc2cnn(CC)c2)CC1	n	n	n	n	n	n
Cc1ccc(N2C(=O)CSCC2=O)cc1	n	n	n	n	n	n
Cc1cc2nc(-c3ccc[nH]c3=O)[nH]c2cc1C	n	n	n	n	n	78

Compound activity: PubChem, several laboratories
